# Results published in the supplement of paper PMC7366291.
# Counter-ions that a name gives are not always drawn. ± gives the standard deviation or the standard deviation of the averaged measurements.
# Columns and labels:
# Settings in all cases: 25 µM; exposure: 24-48 hpf
# [1] = test system: Danio rerio Tg(wt1b:EGFP) embryo, pronephros; assay: glomerular separation, fold change vs DMSO control; higher = glomeruli further apart (abnormal)
# How it was run: (§1)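 Using a Fiji macro, distances and angles were calculated from 16 reference points set by hand on maximum projections of pronephroi imaged dorsally (470 nm, 10 z-slices) in agarose-filled 96-well plates. The dechorionated Tg(wt1b:EGFP) zebrafish embryos had received 25 μM compound in 0.5% DMSO in HEPES-buffered E3 with 0.003% PTU from 24 to 48 hpf at 28.5°C. Values more than 2 SD from a feature's mean were excluded. Each feature appears as a fold change over the mean of DMSO-treated embryos from the same day.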
# [2] = test system: Danio rerio Tg(wt1b:EGFP) embryo, pronephros; assay: glomerular width (mean of left and right), fold change vs DMSO control; higher = wider glomerulus
# How it was run: as §1
# [3] = test system: Danio rerio Tg(wt1b:EGFP) embryo, pronephros; assay: fraction of imaged embryos annotated as normal kidney; higher = less nephrotoxic; extreme values may be limits of the assay
# How it was run: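 Zebrafish embryos carrying Tg(wt1b:EGFP) were dechorionated and exposed to 25 μM compound (0.5% DMSO) between 24 and 48 hpf at 28.5°C. Their pronephroi were imaged by widefield fluorescence, and each embryo was classed by hand from maximum projections. The measure is the fraction of embryos per treatment falling in the normal-kidney category.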
# [4] = test system: Danio rerio Tg(wt1b:EGFP) embryo, pronephros; assay: pronephric angle neck segment to proximal convoluted tubule (mean of left and right), fold change vs DMSO control; higher = larger pronephric angle
# How it was run: as §1
SMILES,glomerular separation [1],glomerular width [2],fraction of imaged embryos annotated as normal kidney [3],pronephric angle neck segment [4]
"CN1CCC2(C)c3cc(O)ccc3N(C)C12 (single isomer, unassigned; (-)) [(-)-Eseroline fumarate salt]",0.883 ± 0.34,1.01 ± 0.025,0.917,1.02 ± 0.043
CC(=O)OCC(=O)[C@H]1CC[C@H]2[C@@H]3CC[C@H]4C[C@H](O)CC[C@]4(C)[C@H]3C(=O)C[C@]12C [Alfadolone acetate],1.22 ± 0.64,0.942 ± 0.057,0.75,1 ± 0.018
CCOC(=O)c1cncn1[C@H](C)c1ccccc1 [Etomidate],0.978 ± 0.27,0.949 ± 0.067,0.833,1.03 ± 0.011
C[C@]12CC[C@H]3[C@@H](CCC4=CC(=O)CC[C@@H]43)[C@@H]1CC[C@@H]2O [Nandrolone],1.02 ± 0.42,0.8978 ± 0.0049,0.833,0.95 ± 0.015
C=C(C)[C@@H]1[C@H]2OC(=O)[C@@H]1[C@]1(O)C[C@H]3O[C@]34C(=O)O[C@H]2[C@]14C [Picrotoxinin],1.19 ± 0.57,0.973 ± 0.011,0.917,1.01 ± 0.03
S=C(NC1CCCCC1)N1CCC(c2cnc[nH]2)CC1 [Thioperamide maleate],1.28 ± 0.6,0.974 ± 0.011,0.917,1.06 ± 0.013
O=c1[nH]oc2c1CCNC2 [THIP Hydrochloride],0.923 ± 0.31,1.08 ± 0.012,0.917,0.961 ± 0.03
CC[N+]1(C)CCCC(OC(=O)C(O)(c2ccccc2)c2ccccc2)C1 (configuration not stated) [Pipenzolate bromide],0.89 ± 0.28,1.051 ± 0.0016,0.909,0.981 ± 0.037
CC(N)C(O)c1ccccc1 (configuration not stated) [Phenylpropanolamine hydrochloride],0.921 ± 0.29,0.982 ± 0.054,0.917,1.07 ± 0.027
"CNCC(O)c1ccc(O)cc1 (racemic) [(+,-)-Synephrine]",1.01 ± 0.41,0.959 ± 0.015,0.833,1.017 ± 0.0012
CCC(C)C1O[C@]2(C=C[C@@H]1C)C[C@@H]1CC(C/C=C(\C)[C@@H](OC3C[C@H](OC)[C@@H](OC4C[C@H](OC)[C@@H](O)[C@H](C)O4)[C@H](C)O3)[C@@H](C)/C=C/C=C3\COC4[C@H](O)C(C)=CC(C(=O)O1)[C@]34O)O2 (some centres not stated) [Avermectin B1a],2.03 ± 1.1,0.898 ± 0.044,0.583,1.14 ± 0.069
COc1ccc(CCN2CCC(Nc3nc4ccccc4n3Cc3ccc(F)cc3)CC2)cc1 [Astemizole],2.83 ± 2.3,0.777 ± 0.12,0.333,1.01 ± 0.022
O=C1CC[C@@]2(O)[C@H]3Cc4ccc(O)c5c4[C@@]2(CCN3CC2CC2)[C@H]1O5 [Naltrexone hydrochloride dihydrate],0.749 ± 0.22,1.124 ± 0.0082,0.833,1.03 ± 0.058
C[N+]1(C)CCOC(O)(c2ccc(-c3ccc(C4(O)C[N+](C)(C)CCO4)cc3)cc2)C1 (configuration not stated) [Hemicholinium bromide],0.878 ± 0.14,0.95 ± 0.00098,0.917,1 ± 0.1
O=C(CCCN1CCC(n2c(=O)[nH]c3ccccc32)CC1)c1ccc(F)cc1 [Benperidol],1.04 ± 0.25,0.951 ± 0.034,0.917,0.992 ± 0.033
OC(c1ccccc1)(c1ccccc1)C1CCNCC1 [Azacyclonol],0.869 ± 0.25,0.9558 ± 0.0054,0.833,0.994 ± 0.029
CCC(=O)O[C@H]1CC[C@H]2[C@@H]3CCC4=CC(=O)CC[C@]4(C)[C@H]3CC[C@]12C [Testosterone propionate],1.12 ± 0.46,1.03 ± 0.035,0.75,0.9686 ± 0.0074
C[N+]1(C)CCCC(OC(=O)C(O)(c2ccccc2)c2ccccc2)C1 (configuration not stated) [Mepenzolate bromide],1.4 ± 0.8,1.01 ± 0.011,0.727,1 ± 0.054
CC1OC(OC2/C=C/C=C/C=C/C=C/CC/C=C/C=C/[C@H](C)[C@@H](O)[C@@H](C)[C@H](C)OC(=O)CC(O)CC(O)CC(O)CCC(O)C(O)C[C@]3(O)CC(O)C(C(=O)O)C(C2)O3)C(O)C(N)C1O (some centres not stated) [Nystatine],0.778 ± 0.16,0.994 ± 0.05,1,1.05 ± 0.053
Clc1ccc(C(OCCN2CCCCC2)c2ccccc2)cc1 (configuration not stated) [Cloperastine hydrochloride],0.819 ± 0.35,1.04 ± 0.069,0.917,0.994 ± 0.0094
CN1CCN(C(=O)OC2c3nccnc3C(=O)N2c2ccc(Cl)cn2)CC1 (configuration not stated) [Zopiclone],1.06 ± 0.41,0.93 ± 0.014,1,0.98709 ± 0.00059
C[N+](C)(C)CCCCCCCCCC[N+](C)(C)C [Decamethonium bromide],1.04 ± 0.55,1.01 ± 0.041,0.727,1.02 ± 0.021
COc1ccc(Cc2nccc3cc(OC)c(OC)cc23)cc1OC [Papaverine hydrochloride],0.972 ± 0.22,1.04 ± 0.065,0.833,0.968 ± 0.018
"CCC1(c2ccc(N)cc2)CCC(=O)NC1=O (configuration not stated) [Glutethimide, para-amino]",1.05 ± 0.27,1.04 ± 0.036,0.667,1.05 ± 0.021
CCCN1C[C@H](CSC)C[C@@H]2c3cccc4[nH]cc(c34)C[C@H]21 [Pergolide mesylate],1.26 ± 0.37,1.01 ± 0.019,1,0.997 ± 0.029
CN1[C@@H]2CC[C@H]1C[C@@H](OC(=O)C(CO)c1ccccc1)C2 (some centres not stated) [Atropine sulfate monohydrate],1.25 ± 0.3,1.04 ± 0.011,1,1 ± 0.063
NCC1(CC(=O)O)CCCCC1 [Gabapentin],0.802 ± 0.29,0.9761 ± 0.0014,0.75,0.981 ± 0.016
CN[C@@H]1[C@@H](O)[C@@H](O[C@@H]2[C@@H](O)[C@H](O[C@H]3O[C@H](CN)CC[C@H]3N)[C@@H](N)C[C@H]2N)OC[C@]1(C)O.CN[C@@H]1[C@@H](O)[C@@H](O[C@@H]2[C@@H](O)[C@H](O[C@H]3O[C@H]([C@@H](C)N)CC[C@H]3N)[C@@H](N)C[C@H]2N)OC[C@]1(C)O.CN[C@@H]1[C@@H](O)[C@@H](O[C@@H]2[C@@H](O)[C@H](O[C@H]3O[C@H]([C@@H](C)NC)CC[C@H]3N)[C@@H](N)C[C@H]2N)OC[C@]1(C)O [Gentamicine sulfate],0.941 ± 0.25,1.02 ± 0.024,0.667,1.01 ± 0.029
